Results as given in publication PMC10726135, “HNF4α isoforms regulate the circadian balance between carbohydrate and lipid metabolism in the liver”.
Whole data set: some 18,000 sequences, median “log2 normalized intensity” near 0.36, cut for the highest 2% near 7.3. The full list was thinned out, with the highest values kept by preference.

biological target: T1, HNF4alpha8 (COS-7 nuclear extract) (Homo sapiens, UniProt P41235-5 1-452); assay: protein-binding microarray; COS-7 nuclear extract on double-stranded Agilent 4x180k PBM; binding buffer, salt, pH and temperature not given in the material; high values mean tight binding; details: chain copies: 2; label: 3' end of strand 1 on the slide; dsDNA, one strand shown
T1 sequence: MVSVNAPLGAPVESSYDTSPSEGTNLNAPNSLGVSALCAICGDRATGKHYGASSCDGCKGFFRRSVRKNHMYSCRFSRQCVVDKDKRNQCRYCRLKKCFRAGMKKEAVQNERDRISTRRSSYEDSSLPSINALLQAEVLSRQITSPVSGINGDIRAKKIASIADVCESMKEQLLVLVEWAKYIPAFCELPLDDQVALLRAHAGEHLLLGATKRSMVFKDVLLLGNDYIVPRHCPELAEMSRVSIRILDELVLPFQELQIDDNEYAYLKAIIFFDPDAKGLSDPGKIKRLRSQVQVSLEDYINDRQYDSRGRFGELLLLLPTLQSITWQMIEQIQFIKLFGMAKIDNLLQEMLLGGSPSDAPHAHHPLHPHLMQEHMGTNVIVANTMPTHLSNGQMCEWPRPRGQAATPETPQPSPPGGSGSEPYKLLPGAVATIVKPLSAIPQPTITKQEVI
How it was run: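 Binding signal was defined as the normalized, background-corrected gProcessedSignal reported by Agilent software. It came from nuclear extracts of COS-7 cells transiently transfected with a human HNF4α isoform expression vector, applied to a custom Agilent SurePrint G3 4x180k array. That array held ~44,000 test sequences in quadruplicate as double-stranded ~60-nt oligonucleotides, and bound HNF4α was imaged at 2-µm resolution on an Agilent G2565CA scanner.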

Row | Sequence | binding signal [log2 normalized intensity]
1 | TATGTTAATGGCAGAATCAAAGGTCAAAATGCCTAGGGAGATTAGAGTATCGGTCGA | 5.17
2 | GCACATGGCATGATCCCTGACTCATAGCTCGCCTAGGGAGATTAGAGTATCGGTCGA | -0.946
3 | TGTTAGCAGAAACCATCTGGCTTGGCCCCCGCCTAGGGAGATTAGAGTATCGGTCGA | 4.14
4 | TTCCTCCCTTGGAATGTGACCTTAGACCCCGCCTAGGGAGATTAGAGTATCGGTCGA | 8.83
5 | TATTTAGACTCAGCATGTCTTCTGACCTTTGCCTAGGGAGATTAGAGTATCGGTCGA | 7.33
6 | TCAGGTGTTGCTCTCTTGCCATTCGTGGATGCCTAGGGAGATTAGAGTATCGGTCGA | 0.994
7 | CAGTTTGACCTTTGCATTCTTACCCAAGCCGCCTAGGGAGATTAGAGTATCGGTCGA | 5.1
8 | TATACCTGTACACTTACAAGTGTACAAAGGGCCTAGGGAGATTAGAGTATCGGTCGA | 2.96
9 | CTGCCCTTCTGACCTCCCAGGGATACTGTGGCCTAGGGAGATTAGAGTATCGGTCGA | 2.99
10 | CATTTTTCTCTCTTGGACTCTTGGACTCCCGCCTAGGGAGATTAGAGTATCGGTCGA | 7.67
11 | AAGAGACTTTGCCCTTTTTTTCTCTCCCCTGCCTAGGGAGATTAGAGTATCGGTCGA | 3.92
12 | TTAGGAGGATGACAAAGAGCAAGTGACCCTGCCTAGGGAGATTAGAGTATCGGTCGA | 4.46
13 | CCCACCCCCACGCCCCCCAGCGGAAGTCCAGCCTAGGGAGATTAGAGTATCGGTCGA | 6.82
14 | TTTGTCCCCCACCTGTGAAGATAAGCTGTCGCCTAGGGAGATTAGAGTATCGGTCGA | 3.17
15 | TGGTGCCCTCTGAGTGTTTGACCTTTCACCGCCTAGGGAGATTAGAGTATCGGTCGA | 8.17
16 | AGTTTCAACTTAACCCCAGTTTAGCAATTTGCCTAGGGAGATTAGAGTATCGGTCGA | 2.08
17 | TTTGTGATTACATTGAGTCCACTGAGATCAGCCTAGGGAGATTAGAGTATCGGTCGA | 1.91
18 | TCTGCAAGGCAACTGACCTTTGGATCTGGGGCCTAGGGAGATTAGAGTATCGGTCGA | 8.01
19 | CTGGACTTTGGCTGCAAAATTTGAACAAAAGCCTAGGGAGATTAGAGTATCGGTCGA | 2.14
20 | GCCATCTGGTGGACTTTGCTCTGCTCATTTGCCTAGGGAGATTAGAGTATCGGTCGA | 7.25
21 | CCCATCCCAGAGGTCAAACTATCTGAGGTGGCCTAGGGAGATTAGAGTATCGGTCGA | 1.93
22 | CATTTTTTTCCACCCTCCCCTCCCCCTCCTGCCTAGGGAGATTAGAGTATCGGTCGA | 6.32
23 | AGTGGAATGTGCCCTTTGACCTCTCTCTCCGCCTAGGGAGATTAGAGTATCGGTCGA | 8.33
24 | ATGCTGGTCTCCTTGCCCCACCCCCCACCCGCCTAGGGAGATTAGAGTATCGGTCGA | 7.48
25 | TTGATCCAGGATCCTTCTTGACCAGGCAAGGCCTAGGGAGATTAGAGTATCGGTCGA | 0.747
26 | GGATATTTGATCAAAGGTCAGCTCTCCTTTGCCTAGGGAGATTAGAGTATCGGTCGA | 5.11
27 | TGCCCTATGTCCTCCAGCTCTTGGGGAACAGCCTAGGGAGATTAGAGTATCGGTCGA | 0.218
